# FLuc inh = qHTS Assay for Inhibitors of Firefly Luciferase. Luciferin 4-monooxygenase (Photinus pyralis), P08659. purified firefly luciferase, luminescence, 8 min. Potency, µM (top dose mostly 57.1 µM), without a hit: at the top dose activity change, negative = inhibition, usual class: inhibitors. actives 2.2% (n = 72,000). AID 411, 2009; also: nearly all actives have a fitted effect of over 40% in size
#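 Substrate buffer containing 10 uM ATP (pH 7.2 imidazole, Mg2+, KCl, detergent, BSA) is dispensed, compound pinned in, then luciferase/luciferin detector mix added. After 8 min at ambient temperature, light output is measured.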
# Tau fil binding = qHTS Assay for Tau Filament Binding | actives 2% (n = 71,000) | recombinant tau filaments, thioflavin S fluorescence, 15 h; filaments grown with octadecylsulfate alongside compound | Microtubule-associated protein tau (Homo sapiens), P10636 | Potency, µM (highest dose often 57.1 µM), for the others: top-dose activity change, negative = inhibition;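 also: actives lower thioflavin S fluorescence by blocking filaments or displacing dye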
#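 Read-out: ThS fluorescence, 450 nm excitation/510 nm emission; lower signal marks blocked filament formation or displaced dye. Tau at 1 uM with 30 uM ODS, 10 uM ThS, 5 mM DTT, 100 mM NaCl, 10 mM HEPES pH 7.4; 15 h, 37 C.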
# ERK AVP block = qHTS Assay for Inhibitors of the ERK Signaling Pathway using a Homogeneous Screening Assay; HEK293-V1b, vasopressin-stimulated pERK AlphaScreen; Potency, µM (highest dose often 57.5 µM), inactives show top-dose activity, negative = inhibition, hits mostly inhibitors; actives 0.99% (n = 72,000); AID 995, 2007; also: nearly all actives have a fitted effect of over 55% in size
#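 HEK293 cells stably expressing V1b receptor, preincubated 30 min at 37 °C with compound, then stimulated 5 min with 25 nM vasopressin. Phospho-ERK by AlphaScreen SureFire after 5 h RT; normalized to DMSO and vasopressin; AC50 by Hill fit.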
# 15-hLO inh = qHTS Assay for Inhibitors of 15-hLO (15-human lipoxygenase) | Potency, µM (top dose mostly 57.1 µM), for the others: top-dose activity change, negative = inhibition, usual class: inhibitors | actives 1.4% (n = 74,000) | Polyunsaturated fatty acid lipoxygenase ALOX15 (Homo sapiens), P16050 | purified 15hLO-1, xylenol orange hydroperoxide absorbance; also: nearly all actives have a fitted effect of over 55% in size
# Target sequence (P16050 whole entry, looked up): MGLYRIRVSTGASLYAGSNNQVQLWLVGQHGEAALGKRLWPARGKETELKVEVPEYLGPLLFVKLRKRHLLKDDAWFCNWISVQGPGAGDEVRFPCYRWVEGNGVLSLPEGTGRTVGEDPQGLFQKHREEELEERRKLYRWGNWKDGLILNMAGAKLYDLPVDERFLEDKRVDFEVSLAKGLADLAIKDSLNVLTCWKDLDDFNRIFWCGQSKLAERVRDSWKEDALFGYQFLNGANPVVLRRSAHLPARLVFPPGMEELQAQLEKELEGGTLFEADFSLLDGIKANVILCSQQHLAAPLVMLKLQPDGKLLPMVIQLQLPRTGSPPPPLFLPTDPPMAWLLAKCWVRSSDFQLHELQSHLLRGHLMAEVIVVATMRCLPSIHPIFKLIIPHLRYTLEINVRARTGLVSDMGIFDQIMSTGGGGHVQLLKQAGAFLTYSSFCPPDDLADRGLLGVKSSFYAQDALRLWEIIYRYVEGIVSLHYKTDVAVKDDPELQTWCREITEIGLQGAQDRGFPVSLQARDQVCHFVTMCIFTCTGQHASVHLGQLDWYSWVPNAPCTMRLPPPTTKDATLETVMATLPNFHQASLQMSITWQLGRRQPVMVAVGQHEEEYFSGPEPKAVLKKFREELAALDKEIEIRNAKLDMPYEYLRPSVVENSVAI
#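 Inhibition is scored from a chromogenic endpoint. After 15 min enzyme-compound contact, arachidonic acid (50 uM final) reacts 6 min with 40 nM 15hLO-1 at room temperature, then Fe-XO reagent is added for 30 min and absorbance ratio recorded.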
# Hsp90 Hop PPI = qHTS Assay for Disrupters of an Hsp90 Co-Chaperone Interaction | Hsp90 C-terminal peptide / TPR2A (Hop) interaction, human | AlphaScreen TPR2A-His6 binding biotin-Hsp90 C-terminal peptide | Potency, µM (top dose mostly 57 µM), without a hit: at the highest dose activity change, negative = inhibition | actives 0.44% (n = 71,000); active = well fitted curve in either direction with a large enough effect; inconclusive = small, poorly fitted or top-dose-only effect, or another doubt
# PK Bst = Pyruvate Kinase; actives 1.2% (n = 51,000); AID 361, 2006; purified pyruvate kinase, luminescence ATP production; ribose 5-phosphate activator present at AC10; Potency, µM; in the data active = potency below about 11 µM; inconclusive = mostly about 12 µM to 25 µM;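 the screen sought inhibitors and activators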;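 also: scaled between full activation by ribose 5 phosphate and full inhibition by luteolin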
# Numbers without * were called inactive; i = inactive; ? = inconclusive; · = no result given; [ ] = remark or other dose. Shown are actives, neighbours in structure and some others; about 6.1% of the full set was active somewhere. Unless noted, calls follow the shape of the dose curve; as a rule, active = well fitted curve in the direction sought with a large enough effect; inconclusive = small, poorly fitted or top-dose-only effect, or another doubt; inactive = no such curve, though single readings can be large; an effect the other way counts as inactive or inconclusive. Unless noted, % is scaled to controls: 0 for no effect and ±100 for the full control effect; potency is read from the fitted curve at half-maximal effect.
SMILES,FLuc inh,Tau fil binding,ERK AVP block,15-hLO inh,Hsp90 Hop PPI,PK Bst
COc1ccc2c(=O)c3c(=O)n(Cc4ccco4)c(-c4ccccc4)nc3oc2c1,2%,2.5µM*,-26%,-2%,-7%,>57
COc1ccc(NS(=O)(=O)c2ccc(I)cc2)cc1N1CCN(C)CC1,-1%,40µM*,9%,?,?,·
CO[C@@H]1COC(=O)[C@H](C)NC(=O)[C@@H](C)COC(=O)CCC[C@H]1C,3%[11.4 µM],·,12%[11.5 µM],4%[11.4 µM],·,·
O=C(O)C(S)[C@@H](S)C(=O)O (stereo not given in full),·,·,6%,7.9µM*,·,·
COC(=O)Cc1c(C)nc2nc(-c3ccccc3)[nH]n2c1=O,25µM*,?,-26%,-17%,-18%,·
COc1ccc(OC)c(NC(=O)c2cc(-c3cc(Cl)ccc3O)n[nH]2)c1,-15%,226%,25µM*,-15%,-1%,>57
Cc1ccc(-c2csc3nnc(SCC(=O)Nc4cccc(C)n4)n23)cc1,-1%,20µM*,-25%,14%,-18%,>57
C/C(Cl)=C/CCl,·,5%,14%,-3%,-3%,·
C[C@H]1COC(=O)[C@H]2CCCN2C(=O)[C@@H](C)COC(=O)[C@H]2CCCN2C1=O,1%[11.4 µM],·,-7%[11.5 µM],3%[11.4 µM],·,·
CCCCSc1nc2c(cc1C#N)CCC2,0%,4%,40%,?,12%,>57
COc1ccc2c(c1)OC/C(=C/c1ccc(O)c(O)c1)C2=O,·,·,-1%,-2%,·,·
Cc1cc(C)c2c(=O)n(CC(=O)NCCCN3CCN(c4ccccc4F)CC3)sc2n1,13µM*,?,?,?,-12%,·
O=C(c1cnccn1)N1CCC2(CCCN(c3cccc(-c4ccccc4)c3)C2)CC1,1%[11.4 µM],3%,-11%,-17%,-24%,·
Oc1ccc(Nc2nc(N3CCCC3)c3ccccc3n2)cc1,-10%,132%,32µM*,?,-22%,i
CCCNC(=O)OC[C@@H]1O[C@H](CCO/N=C\c2ccc(C(=O)N3[C@H](c4ccc(C)cc4)[C@@H](C)CC[C@H]3C(=O)OC)cc2)C=C[C@@H]1Oc1ccc(OC)cc1,-1%[11.4 µM],·,10%[11.5 µM],2%[11.4 µM],·,·
c1ccc(-c2nnc3sc(-c4csc5c4CCCC5)nn23)cc1,-6%,217%,0%,16µM*,-4%,i
O=C(CS(=O)(=O)Cc1ccccc1)Nc1nc2ccccc2s1,-1%,7%,25µM*,-9%,-3%,>57
CC1=C/C(=C(/c2ccc(O)c(C)c2)c2ccccc2C(=O)O)C=CC1=O,2%[11.4 µM],3%[11.4 µM],23%[11.5 µM],-14%[11.4 µM],-2%[11 µM],·
COc1ccc(S(=O)(=O)c2c(N)n(Cc3ccco3)c3nc4ccccc4nc23)cc1,-3%,-20%,-24%,20µM*,10%,>57
FC(F)(F)c1cc(CN2CCCC3(CCNCC3)C2)cc(C(F)(F)F)c1,1%[11.4 µM],-24%,-8%,3%,-3%,·
O=C(O)[C@@H]1CCCN1Cc1ccc2c(c1)OCO2,0%[11.4 µM],5%[11.4 µM],19%[11.5 µM],-12%[11.4 µM],-2%[11 µM],·
CCOC(=O)C[C@@H](C(=O)OCC)[C@@H]1CCCCC1=O,-4%[11.4 µM],·,22%[11.5 µM],0%[11.4 µM],·,·
O=C(CSc1nnnn1C1CCCC1)Nc1ccc2c(c1)OCO2,2%,4%,8%,1%,2%,>57
O=C1C=CC2(OCCCO2)C(Br)=C1,·,·,1%[11.5 µM],7%[11.4 µM],·,·
O=C(c1n[nH]c2ccccc12)N1CCN(S(=O)(=O)c2ccc3ccccc3c2)CC1,-2%,4%,-5%,-22%,-5%,9.2*
SMILES,FLuc inh,Tau fil binding,ERK AVP block,15-hLO inh,Hsp90 Hop PPI,PK Bst
O=C(Nc1nc(-c2ccncc2)cs1)c1ccco1,-21%,13µM*,-25%,-12%,-6%,i
c1cnc2c(SCc3ccc(-c4nnco4)cc3)cccc2c1,-14%,271%,-14%,0%,-7%,2.4*
COc1ccc(NC(=O)/C=C\c2ccc(Cl)cc2)cc1,13µM*,-12%,?,-11%,15%,·
COc1ccc(/C=C/C(=O)c2cc(O)ccc2O)cc1,·,·,?,20µM*,·,·
O=C(COC(=O)CCCc1c[nH]c2ccccc12)Nc1ccc2c(c1)OCO2,1%,-14%,40µM*,?,-12%,>57
COC(=O)[C@@]1(Cc2ccccc2)[C@H]2c3cc(C(=O)N4CCCC4)n(Cc4cccc5ccccc45)c3C[C@H]2CN1C(=O)c1ccccc1,·,57%,-4%,·,-22%,·
CC(=O)c1cccc(NC(=O)CN(c2ccc(C)cc2)S(=O)(=O)c2cccc3nonc23)c1,-3%,4µM*,17%,-6%,-11%,>57
CN(C)[C@H]1C(=O)C(C(=O)NCN2CCCC2)=C(O)[C@]2(O)C(=O)C3=C(O)c4c(O)cccc4[C@](C)(O)[C@H]3C[C@H]12,-1%[11.4 µM],-10%[11.4 µM],-5%[11.5 µM],-25%[11.4 µM],-16%[11 µM],·
O=C(COc1ccc(Cl)cc1Cl)Nc1ccccn1,0.079µM*,11%,-11%,1%,3%,0.13*
Cn1c(-c2ccc(F)cc2)cnc1NCc1ccccc1,-3%,-5%,25µM*,?,-11%,>57
Clc1ccc(-c2nnc3sc(Cc4cccs4)nn23)c(Cl)c1,0%[25.5 µM],·,·,·,·,9.5*
Cc1ccc(OCCCn2c(CO)nc3ccccc32)cc1,20µM*,5%,-9%,18%,-5%,i
CCCNC(=O)c1c[nH]c2ccc(S(=O)(=O)N(C)c3ccc(OCC)cc3)cc2c1=O,0%,8%,-2%,-17%,1%,>57
COc1ccc(NC(=O)N2CC3(CCN(C(=O)c4cccc(F)c4)CC3)C2)cc1,1%[11.4 µM],-2%,9%,-1%,-2%,·
CCCCCCCCCCCCCCC(C(=O)O)C(O)(CC(=O)OC)C(=O)O (stereo not given),·,·,-13%,-1%,·,·
Cc1nc2ncnn2c(Nc2ccc3c(c2)OCO3)c1Cc1ccccc1,1%,0%,25µM*,8%,-6%,>57
COc1ccc(OC2C=CC(c3ccccc3)OC2CO)cc1 (stereo not given),·,·,-1%[11.5 µM],3%[11.4 µM],·,·
CCOC(=O)c1[nH]c(C)c(C(=O)N2CCN(c3ccc(F)cc3)CC2)c1C,-1%,-6%,3%,-8%,-2%,>57
O=c1cnc2cnc(N3CCOCC3)nc2n1C[C@H]1CCCO1,0%[11.4 µM],-2%,-19%,6%,-7%,·
O=C1CC(O)(C(F)F)Oc2ccc3ccccc3c21 (stereo not given),-3%,-12%,-11%,?,0%,>11
CCn1c(C)cc(=S)c2ccccc21,-1%,5µM*,24%,-26%,-4%,>57
O=C1OC2(c3cc(Br)c(O)c(Br)c3Oc3c2cc(Br)c(O)c3Br)c2c(Cl)c(Cl)c(Cl)c(Cl)c21,·,0.13µM*,?,-25%,?,·
N#CC1=C(N)Oc2n[nH]c(-c3ccc(F)cc3)c2C1c1ccncc1 (stereo not given),1%,6%,-16%,-15%,-2%,>57
